Unmarked numbers belong to inactive results. Records with an inconclusive call do not appear. Entries that show only a call come without a potency. Active and inactive are the calls of the source. Unless noted, calls follow the shape of the full dose curve. Square brackets hold non-standard residues; d marks the D form. Peptide text beside a SMILES is read from it. pGlu = O=C1CC[C@@H](C(=O)O)N1
Columns and labels:
[1] = Nuclear factor erythroid 2-related factor 2/antioxidant responsive element (Nrf2/ARE) small molecule agonists: qHTS cell viability counter screen in human keratinocytes (AID 1919968; active = well fitted curve in the direction sought with a large enough effect in the repeat runs; an effect the other way counts as inactive or inconclusive; also: nearly all actives have a fitted effect of over 55% in size; also: potency is read from the fitted curve at half-maximal effect)
Procedure, shortened: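 Stably transfected HaCaT (KeratinoSens), 1,500/well. Test agents in DMSO were applied for 23 h, 37 C/5% CO2. CellTiter-Fluor was incubated 1 h before the fluorescence read.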

[2] = target: Gonadotropin-releasing hormone receptor (Homo sapiens) (UniProt P30968); assay: Human gonadotropin-releasing hormone receptor (GnRHR) small molecule agonists, calcium flux assay in GnRHR-HEK293 cells (AID 1920063); also: nearly all actives have a fitted effect of over 35% in size; also: potency is read from the fitted curve at half-maximal effect
Sequence of Gonadotropin-releasing hormone receptor (Homo sapiens) (P30968 whole entry, looked up): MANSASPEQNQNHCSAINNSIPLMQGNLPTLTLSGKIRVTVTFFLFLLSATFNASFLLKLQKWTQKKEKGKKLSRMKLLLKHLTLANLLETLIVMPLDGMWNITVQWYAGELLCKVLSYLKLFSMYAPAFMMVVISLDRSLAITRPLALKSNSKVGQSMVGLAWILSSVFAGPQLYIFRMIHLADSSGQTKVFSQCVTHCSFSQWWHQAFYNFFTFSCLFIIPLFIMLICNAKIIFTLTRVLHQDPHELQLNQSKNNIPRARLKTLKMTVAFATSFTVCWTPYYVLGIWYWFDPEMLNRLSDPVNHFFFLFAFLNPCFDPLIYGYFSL
Procedure, shortened: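 Stable human GnRHR HEK293 line. 18 h plating, then calcium dye for 1 h at 37 C. Agonist-mode compound addition from DMSO stocks; fluorescence monitored 3 min.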

[3] = G protein-coupled receptor (GPCR) small molecule agonists, calcium flux assay: HEK293 wild type cell line counter screen (AID 1920065)
Procedure, shortened: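 Following 18 h incubation at 37 C/5% CO2, plates got calcium dye for 1 h; compounds, ATP or DMSO were then pinned in and fluorescence followed kinetically (480/540 nm).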

[4] = p53 small molecule agonists, cell-based qHTS assay with human liver microsomes (AID 1963577)
Procedure, shortened: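 p53RE-bla reporter cells were pre-incubated 5 h at 37 C, then treated with compounds plus human liver microsomes (0.5 mg/mL final) and NADPH (0.5 mg/mL final) for 16 h at 37 C. Beta-lactamase activity was read by LiveBLAzer fluorescence after 2 h at room temperature.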

[5] = p53 small molecule agonists, cell-based qHTS assay with rat liver microsomes (AID 1963578)
Procedure, shortened: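 p53RE-bla cells were exposed to compounds together with rat liver microsomes (0.5 mg/mL final) and NADPH (0.5 mg/mL final) for 16 h at 37 C, then read by LiveBLAzer beta-lactamase fluorescence after 2 h at room temperature.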

[6] = p53 small molecule agonists, cell-based qHTS assay with human liver microsomes: qHTS cell viability counter screen (AID 1963579); also: nearly all actives have a fitted effect of over 45% in size
Procedure, shortened: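 p53RE-bla cells (4,000/well) were pre-incubated 5 h at 37 C, then given compounds in DMSO plus human liver microsomes (0.5 mg/mL final) and NADPH (0.5 mg/mL final) for 16 h at 37 C. Viability was read by CellTiter-Glo luminescence.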

[7] = p53 small molecule agonists, cell-based qHTS assay with rat liver microsomes: qHTS cell viability counter screen (AID 1963580); also: nearly all actives have a fitted effect of over 45% in size
Procedure, shortened: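 Rat liver microsome (0.5 mg/mL final) and NADPH (0.5 mg/mL final) co-incubation with compounds for 16 h at 37 C on HCT-116 p53RE-bla cells; cytotoxicity taken from intracellular ATP luminescence.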

[8] = target: 5-hydroxytryptamine receptor 2A (Homo sapiens) (UniProt P28223); assay: 5-hydroxytryptamine receptor 2A (HTR2A) small molecule agonists, cell-based qHTS assay (AID 1963587); also: nearly all actives have a fitted effect of over 30% in size
Sequence of 5-hydroxytryptamine receptor 2A (Homo sapiens) (P28223 whole entry, looked up): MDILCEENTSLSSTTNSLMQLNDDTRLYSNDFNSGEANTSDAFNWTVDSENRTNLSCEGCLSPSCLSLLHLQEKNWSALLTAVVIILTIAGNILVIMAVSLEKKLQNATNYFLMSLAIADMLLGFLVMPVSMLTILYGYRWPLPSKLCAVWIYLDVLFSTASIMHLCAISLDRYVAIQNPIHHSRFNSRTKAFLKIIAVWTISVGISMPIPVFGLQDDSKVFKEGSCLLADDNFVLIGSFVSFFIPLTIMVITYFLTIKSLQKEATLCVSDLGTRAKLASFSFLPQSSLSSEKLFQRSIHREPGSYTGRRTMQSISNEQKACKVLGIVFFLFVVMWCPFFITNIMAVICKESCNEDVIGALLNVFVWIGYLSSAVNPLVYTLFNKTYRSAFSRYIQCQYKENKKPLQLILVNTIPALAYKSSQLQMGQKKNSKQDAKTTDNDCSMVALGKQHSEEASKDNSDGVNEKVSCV
Procedure, shortened: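 Kinetic calcium-flux fluorescence (2 min, 1 sec intervals) after compound addition in agonist mode. HTR2A-CHO cells were cultured 18 h, then dye-loaded 1 h at 37 C.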

[9] = cAMP Responsive Elements (CRE) small molecule agonists, cell-based qHTS assay (AID 1963590)
Procedure, shortened: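 Test agents in DMSO were incubated 3 h at 37 C/5% CO2 with CRE-bla HEK 293T cells seeded 18 h earlier; LiveBLAzer B/G FRET substrate was added and read after 2 h at room temperature.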

[10] = cAMP Responsive Elements (CRE) small molecule antagonists, cell-based qHTS assay (AID 1963591; active = well fitted inhibition curve with a large enough effect in the signal ratio in the repeat runs, not every such curve was filed as active; the % refers to the signal ratio)
Procedure, shortened: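 Reporter line CRE-bla HEK 293T in dialyzed-FBS DMEM; cells preincubated 18 h, treated 3 h with compound plus NKH477 (0.25 uM final); LiveBLAzer FRET, 2 h RT.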

[11] = target: Beta-2 adrenergic receptor (Homo sapiens) (UniProt P07550); assay: Adrenergic beta2 receptor (ADRB2) small molecule antagonists, cell-based qHTS assay (AID 1963592); also: nearly all actives have a fitted effect of over 50% in size; also: potency is read from the fitted curve at half-maximal effect
Sequence of Beta-2 adrenergic receptor (Homo sapiens) (P07550 whole entry, looked up): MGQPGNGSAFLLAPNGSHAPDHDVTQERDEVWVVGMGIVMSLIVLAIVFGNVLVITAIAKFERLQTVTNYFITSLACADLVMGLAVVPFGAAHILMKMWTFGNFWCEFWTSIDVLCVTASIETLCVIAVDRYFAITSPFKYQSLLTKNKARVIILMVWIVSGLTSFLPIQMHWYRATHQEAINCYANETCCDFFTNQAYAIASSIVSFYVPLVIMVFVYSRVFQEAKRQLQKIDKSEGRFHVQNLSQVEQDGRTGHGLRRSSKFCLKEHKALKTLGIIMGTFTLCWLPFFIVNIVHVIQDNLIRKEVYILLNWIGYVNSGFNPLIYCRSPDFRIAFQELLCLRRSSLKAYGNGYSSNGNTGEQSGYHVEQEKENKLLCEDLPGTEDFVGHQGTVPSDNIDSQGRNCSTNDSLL
Procedure, shortened: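 Assay format: CHO-ADRB2 cells, 18-20hr seeding at 37C/5% CO2, then compound plus 1nM isoproterenol agonist mix for 0.5hr RT. Homogeneous time-resolved fluorescence cAMP detection after 1hr, expressed as 665/615 nm ratio.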

[12] = target: D(2) dopamine receptor (Homo sapiens) (UniProt P14416); assay: Dopamine D2 receptor (DRD2) small molecule agonists, cell-based qHTS assay (AID 1963594); also: nearly all actives have a fitted effect of over 35% in size
Sequence of D(2) dopamine receptor (Homo sapiens) (P14416 whole entry, looked up): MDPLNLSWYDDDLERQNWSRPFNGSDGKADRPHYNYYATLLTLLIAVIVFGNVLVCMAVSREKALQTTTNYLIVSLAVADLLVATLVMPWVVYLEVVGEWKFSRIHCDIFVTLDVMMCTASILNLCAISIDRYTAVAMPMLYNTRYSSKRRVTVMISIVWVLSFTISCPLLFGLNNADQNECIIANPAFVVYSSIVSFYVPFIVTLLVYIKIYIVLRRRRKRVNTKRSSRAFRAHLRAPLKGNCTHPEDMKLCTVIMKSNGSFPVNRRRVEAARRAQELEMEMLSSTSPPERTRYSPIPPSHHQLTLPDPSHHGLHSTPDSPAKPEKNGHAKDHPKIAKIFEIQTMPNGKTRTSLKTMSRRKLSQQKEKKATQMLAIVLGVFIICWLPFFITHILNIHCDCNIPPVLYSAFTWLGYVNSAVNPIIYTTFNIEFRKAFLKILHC
Procedure, shortened: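 cAMP accumulation in DRD2-HEK293 cells measured by HTRF after 1 h detection; compounds added 10 min before NKH477 (200nM […]) forskolin-analogue stimulation, 30 min at room temperature, with Ro20-1724 present at 0.1 mM final.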

[13] = target: D(2) dopamine receptor (Homo sapiens) (UniProt P14416); assay: Dopamine D2 receptor (DRD2) small molecule antagonists, cell-based qHTS assay (AID 1963595; active = well fitted inhibition curve with a large enough effect in the signal ratio in the repeat runs, with a control signal flat; the % refers to the signal ratio; also: potency is read from the fitted curve at half-maximal effect)
Procedure, shortened: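 Readout: HTRF cAMP, cAMP-d2 competing with cellular cAMP for anti-cAMP cryptate, read after 1 h. Cells: DRD2-HEK293. Conditions: 0.1 mM Ro20-1724, 12 nM quinpirole, 200 nM NKH477, 30 min RT.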

[14] = p53 small molecule agonists, cell-based qHTS assay: qHTS cell viability counter screen (AID 1963581); also: nearly all actives have a fitted effect of over 45% in size
Procedure, shortened: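 qHTS counter screen: 16 h compound exposure at 37 C of p53RE-bla HCT-116 cells (4,000 per well, seeded 5 h prior), cell viability by ATP luminescence.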

[15] = p53 small molecule agonists, cell-based qHTS assay (AID 1963582; active = well fitted activation curve with a large enough effect in the signal ratio in the repeat runs, not every such curve was filed as active; the % refers to the signal ratio)
Procedure, shortened: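 Measured: fluorescence from cleaved LiveBLAzer substrate. System: p53RE-bla cells, 16 h compound treatment at 37 C, 2 h substrate step at room temperature.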

[16] = target: 5-hydroxytryptamine receptor 2A (Homo sapiens) (UniProt P28223); assay: 5-hydroxytryptamine receptor 2A (HTR2A) small molecule antagonists, cell-based qHTS assay (AID 1963586); also: nearly all actives have a fitted effect of over 45% in size
Procedure, shortened: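 CHO cells stably expressing human HTR2A were plated for 18 h at 37 C, then loaded with calcium dye for 1 h. Compounds were preincubated 5 min at room temperature before DOI (4 nM solution) was added. Kinetic fluorescence was read for 3 min.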

[17] = target: Muscarinic acetylcholine receptor M1 (Homo sapiens) (UniProt P11229); assay: Cholinergic receptor muscarinic 1 (CHRM1) small molecule antagonists, cell-based qHTS assay (AID 1963588); also: nearly all actives have a fitted effect of over 40% in size
Sequence of Muscarinic acetylcholine receptor M1 (Homo sapiens) (P11229 whole entry, looked up): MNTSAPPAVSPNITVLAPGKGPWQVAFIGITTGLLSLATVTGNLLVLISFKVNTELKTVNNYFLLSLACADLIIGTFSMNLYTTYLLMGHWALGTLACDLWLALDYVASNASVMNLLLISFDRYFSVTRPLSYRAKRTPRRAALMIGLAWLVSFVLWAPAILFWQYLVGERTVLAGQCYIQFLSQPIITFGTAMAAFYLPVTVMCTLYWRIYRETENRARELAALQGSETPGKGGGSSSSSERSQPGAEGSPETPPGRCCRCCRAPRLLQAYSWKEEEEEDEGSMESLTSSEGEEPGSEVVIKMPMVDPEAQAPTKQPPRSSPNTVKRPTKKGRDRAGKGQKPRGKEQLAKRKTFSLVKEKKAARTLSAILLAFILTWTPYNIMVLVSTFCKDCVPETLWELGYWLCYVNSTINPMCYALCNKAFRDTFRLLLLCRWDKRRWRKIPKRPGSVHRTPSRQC
Procedure, shortened: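 Compounds were tested at 15 concentrations in three independent runs. Dye-loaded CHRM1-CHO cells were exposed 5 min at room temperature before stimulation by acetylcholine added at 50nM. Intracellular calcium was read kinetically on FDSS for 3 min.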

[18] = target: Muscarinic acetylcholine receptor M1 (Homo sapiens) (UniProt P11229); assay: Cholinergic receptor muscarinic 1 (CHRM1) small molecule agonists, cell-based qHTS assay (AID 1963589); also: nearly all actives have a fitted effect of over 35% in size; also: potency is read from the fitted curve at half-maximal effect
Procedure, shortened: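 Kinetic fluorescence (1 s intervals) of calcium-sensitive dye in human M1 CHO cells after compound addition; cells pre-incubated 18 h at 37 C/5% CO2 and dye-loaded 1 h.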

[19] = target: Beta-2 adrenergic receptor (Homo sapiens) (UniProt P07550); assay: Adrenergic beta2 receptor (ADRB2) small molecule agonists, cell-based qHTS assay (AID 1963593);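 also: CHO cells stably overexpressing human ADRB2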
Procedure, shortened: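 CHO cells stably over-expressing ADRB2 were plated overnight at 37C, then dosed with compounds plus a stimulation mix containing 100uM IBMX and 25uM Ro-20-1724 for 0.5hr at room temperature. cAMP was measured by HTRF competition, 1hr.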

[20] = target: KiSS-1 receptor (Homo sapiens) (UniProt Q969F8); assay: Human kisspeptin (KISS1R) small molecule agonists, calcium flux assay in KISS1R-HEK293 cells (AID 1920064; active = well fitted curve in the direction sought with a large enough effect in the repeat runs; an effect the other way counts as inactive or inconclusive)
Sequence of KiSS-1 receptor (Homo sapiens) (Q969F8 whole entry, looked up): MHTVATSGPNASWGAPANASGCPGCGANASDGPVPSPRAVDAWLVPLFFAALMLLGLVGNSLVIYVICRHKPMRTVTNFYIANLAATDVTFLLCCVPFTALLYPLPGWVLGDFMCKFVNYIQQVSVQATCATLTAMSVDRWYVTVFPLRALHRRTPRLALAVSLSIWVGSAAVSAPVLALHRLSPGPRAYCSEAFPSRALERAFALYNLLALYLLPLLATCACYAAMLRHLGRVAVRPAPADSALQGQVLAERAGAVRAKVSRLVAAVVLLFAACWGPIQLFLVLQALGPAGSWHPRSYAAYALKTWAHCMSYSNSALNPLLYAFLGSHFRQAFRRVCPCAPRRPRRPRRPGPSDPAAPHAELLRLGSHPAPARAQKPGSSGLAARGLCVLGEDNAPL
Procedure, shortened: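 After overnight (18 h) culture at 37 C/5% CO2, human KISS1R-HEK293 cells received calcium dye for 1 h, then test compound; emission at 540 nm (excitation 480 nm) was tracked for 3 min.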

SMILES	Potency [1]	Potency [2]	Potency [3]	Potency [4]	Potency [5]	Potency [6]	Potency [7]	Potency [8]	Potency [9]	Potency [10]	Potency [11]	Potency [12]	Potency [13]	Potency [14]	Potency [15]	Potency [16]	Potency [17]	Potency [18]	Potency [19]	Potency [20]
CCCCC(CC)CNC(=O)CC(C)OC(=O)CCC(=O)O (stereo not drawn)	inactive	inactive	inactive	inactive	inactive	inactive	inactive	inactive	inactive	inactive	inactive	inactive	inactive	–	–	–	–	–	–	–
NC(=O)Nc1nc2ccccc2[nH]1	inactive	inactive	inactive	–	inactive	–	inactive	–	inactive	inactive	inactive	inactive	–	inactive	inactive	inactive	inactive	inactive	inactive	–
O=[N+]([O-])c1ccc2ncccc2c1	inactive	inactive	inactive	inactive	–	inactive	inactive	inactive	inactive	–	–	inactive	–	inactive	–	inactive	–	inactive	–	–
CC(=O)OC(C)C[N+](C)(C)C (stereo not drawn)	inactive	1.07 µM (active)	inactive	–	inactive	–	inactive	inactive	inactive	inactive	inactive	inactive	inactive	inactive	inactive	inactive	–	0.151 µM (active)	–	–
CC(C)O.CC(C)O.CCOC(=O)/C=C(\C)O.CCOC(=O)/C=C(\C)O.[Ti]	inactive	inactive	inactive	–	–	inactive	inactive	inactive	inactive	inactive	inactive	inactive	inactive	inactive	–	inactive	inactive	inactive	–	–
CCOC(=O)[C@@H](C)Oc1ccc(Oc2nc3ccc(Cl)cc3o2)cc1	inactive	–	inactive	inactive	inactive	inactive	inactive	inactive	–	inactive	inactive	inactive	inactive	inactive	inactive	inactive	inactive	inactive	inactive	inactive
CCNC(=O)[C@@H]1CCCN1C(=O)[C@H](CCCN=C(N)N)NC(=O)[C@H](CC(C)C)NC(=O)CNC(=O)[C@H](Cc1ccc(O)cc1)NC(=O)[C@H](CO)NC(=O)[C@H](Cc1c[nH]c2ccccc12)NC(=O)[C@H](Cc1cnc[nH]1)NC(=O)[C@@H]1CCC(=O)N1 ([pGlu]HWSYGLRP-NHEt)	inactive	–	inactive	inactive	inactive	inactive	inactive	–	inactive	inactive	inactive	inactive	inactive	inactive	inactive	–	–	–	–	inactive
CSc1c(Cl)c(Cl)c(Cl)c(Cl)c1Cl	inactive	–	inactive	inactive	–	inactive	–	inactive	inactive	inactive	inactive	inactive	inactive	inactive	inactive	inactive	inactive	inactive	inactive	inactive
C=C(C)C(=O)OCCCCCCCCCC	inactive	–	inactive	–	–	–	inactive	inactive	inactive	inactive	–	inactive	inactive	inactive	–	inactive	–	inactive	inactive	inactive
Cc1c(C(=O)O)cccc1[N+](=O)[O-]	inactive	–	inactive	–	inactive	–	inactive	inactive	inactive	inactive	inactive	–	inactive	inactive	inactive	inactive	inactive	inactive	–	inactive
C[C@H](CCC(=O)O)[C@H]1CC[C@H]2[C@@H]3[C@H](O)C[C@@H]4C[C@H](O)CC[C@]4(C)[C@H]3CC[C@]12C	inactive	–	inactive	inactive	inactive	inactive	inactive	–	–	–	–	inactive	inactive	–	inactive	–	inactive	–	–	inactive
Cn1cnc2c(=O)[nH]c(N)nc21	inactive	–	–	–	–	inactive	inactive	inactive	inactive	inactive	inactive	inactive	inactive	inactive	–	inactive	–	inactive	inactive	inactive
CN[C@H]1CC[C@@H](c2ccc(Cl)c(Cl)c2)c2ccc(S(N)(=O)=O)cc21	61.1 µM (active)	–	inactive	inactive	–	inactive	inactive	–	–	–	48.6 µM (active)	–	–	inactive	–	inactive	–	inactive	–	inactive
NCc1cccc(C2CCN(C(=O)c3ccc(C#Cc4ccccc4F)o3)CC2)c1	54.5 µM (active)	–	inactive	–	inactive	inactive	–	–	–	–	–	–	54.5 µM (active)	–	–	–	–	inactive	–	inactive
CCCCCC[C@@H](O)C/C=C\CCCCCCCC(=O)OC	inactive	–	inactive	inactive	inactive	–	inactive	inactive	–	inactive	inactive	inactive	inactive	inactive	inactive	inactive	–	inactive	–	inactive
CC(=O)CC(=O)Nc1ccc(S(=O)(=O)O)cc1	inactive	–	–	inactive	inactive	inactive	inactive	inactive	–	–	inactive	inactive	inactive	–	inactive	inactive	inactive	inactive	inactive	inactive
CS(C)=O	inactive	–	inactive	inactive	inactive	inactive	inactive	–	–	inactive	inactive	inactive	inactive	inactive	inactive	–	–	–	inactive	inactive
